The values that follow come from PubChem BioAssay (Tox21).

Experiment [1] can be described thus: A CellTox Green Cytotoxicity Assay to monitor cytotoxicity in HepG2 cells - 32 hour (AID 1224883). Further: nearly all actives have a fitted effect of over 50% in size. Further: potency means the concentration at half of the fitted maximal effect. Summed up:
(§1)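 Real-time, homogeneous cytotoxicity readout: dead-cell DNA staining by CellTox Green in HepG2 monolayers, fluorescence measured at timed intervals up to 40 h of continuous compound exposure.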

The nature of experiment [2]: A CellTox Green Cytotoxicity Assay to monitor cytotoxicity in HEK293 cells - 8 hour (AID 1224884). Further: nearly all actives have a fitted effect of over 35% in size. Further: potency means the concentration at half of the fitted maximal effect. Summed up: (§2)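 Cytotoxicity was tracked continuously in HEK293 cells by a DNA-binding dye excluded from viable cells. Compounds were transferred in DMSO 5 h after seeding; fluorescence was recorded at intervals up to 40 h.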
The nature of experiment [3]: qHTS RealTime-Glo MT Cell Viability Assay in HepG2 cells - 16 hour (AID 1224885). Further: nearly all actives have a fitted effect of over 50% in size. Further: potency means the concentration at half of the fitted maximal effect. The method, boiled down: (§3)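 Tox21 10K library screened in qHTS format on HepG2 cells carrying RealTime-Glo reagents. Compounds were added after a 5 h preincubation, and the luminescent signal from continuous culture was measured repeatedly during 40 h treatment.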
(qHTS replaces the single test concentration by a dilution series.)

Experiment [4] in a line: qHTS RealTime-Glo MT Cell Viability Assay in HEK293 cells - 8 hour (AID 1224887). Further: nearly all actives have a fitted effect of over 50% in size. Further: potency means the concentration at half of the fitted maximal effect. The method, boiled down:
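Nonlytic bioluminescent viability monitoring. HEK293 at 600 cells/well with reagent; 5 h settle; compound transfer by pintool; plates held at 37 C and read at set time points.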

Experiment [5] can be described thus: A CellTox Green Cytotoxicity Assay to monitor cytotoxicity in HEK293 cells - 16 hour (AID 1224888). Further: nearly all actives have a fitted effect of over 35% in size. Further: potency means the concentration at half of the fitted maximal effect. Summed up: as §2
Experiment [6] in a line: A CellTox Green Cytotoxicity Assay to monitor cytotoxicity in HepG2 cells - 8 hour (AID 1224890). Further: nearly all actives have a fitted effect of over 45% in size. Further: potency means the concentration at half of the fitted maximal effect. Summed up:
as §1

Experiment [7] in a line: qHTS assay to identify small molecule antagonists of the estrogen receptor alpha (ER-alpha) signaling pathway using the BG1 cell line in the presence of 0.1 nM 17-beta-estradiol - cell viability counter screen (AID 1259241). Further: nearly all actives have a fitted effect of over 40% in size. The method, boiled down:
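Cells were plated and left 24 hr, compounds in DMSO were pinned in, 17beta-estradiol was added to 0.1 nM final, and after 22 hr CellTiter-Fluor reagent was added for 30 min before fluorescence was read.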

The nature of experiment [8]: qHTS assay to identify small molecule antagonists of the androgen receptor (AR) signaling pathway using the MDA cell line in the presence of 0.5 nM R1881 - cell viability counter screen (AID 1259242). Further: nearly all actives have a fitted effect of over 45% in size. Further: potency means the concentration at half of the fitted maximal effect. The method, boiled down:
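Cytotoxicity toward MDA-kb2 cells is measured by CellTiter-Fluor live-cell protease fluorescence after 16 hr compound exposure at 37C in the presence of 0.5 nM R1881 stimulator.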

Experiment [9] can be described thus: qHTS RealTime-Glo MT Cell Viability Assay in HEK293 cells - 24 hour (AID 1224886). Further: nearly all actives have a fitted effect of over 50% in size. Further: potency means the concentration at half of the fitted maximal effect. The method, boiled down:
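Luminescence generated by NanoLuc from substrate produced by living HEK293 cells served as the viability signal. Each value reflects the reading at its stated time point during continuous 40 h compound exposure at 37 C.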

Experiment [10] in a line: qHTS RealTime-Glo MT Cell Viability Assay in HepG2 cells - 0 hour (AID 1224889). Further: nearly all actives have a fitted effect of over 50% in size. Further: potency means the concentration at half of the fitted maximal effect. The method, boiled down:
as §3

The structures appear in SMILES notation. “And” between values parts separate entries of the source, which are not always exact repeats. Identical values can stand only once. Inconclusive results are not listed. Where a structure was tested more than once in an assay, its records may differ in their call. The source made the active and inactive calls. The call rests on the fitted dose curve; in most records, active means well fitted curve in the direction sought with a large enough effect in the repeat runs; inconclusive means weak or mixed curves; inactive means no such curve, though single readings can be large; an effect the other way counts as inactive or inconclusive.

As for `CC(=O)OCC1=C(C(=O)O)N2C(=O)[C@@H](NC(=O)Cc3cccs3)[C@H]2SC1`, the Potency entry in [1], in experiment [2], in [3], in experiment [4], in experiment [5] and in experiment [6] was “inactive” each time. Further, the Potency entry in experiment [7] and in experiment [8] was “inactive” throughout.

Regarding `NNCCc1ccccc1`, the Potency entry in experiment [1], in experiment [3], in experiment [9], in experiment [4], in experiment [5] and in experiment [10] was “inactive” in each case. The Potency entry in experiment [6], in [7] and in experiment [8] was “inactive” each time.

`CO[Si](OC)(OC)c1ccccc1`: the Potency entry in experiment [1], in experiment [3], in experiment [9], in [4], in experiment [5] and in [10] was “inactive” in each case. Besides, the Potency entry in [6], in [7] and in experiment [8] was “inactive” in each case.

As to `O=C(O)c1cccc(C(=O)O)c1`, the Potency result in experiment [1], in experiment [2], in experiment [3], in [4], in experiment [5] and in experiment [6] was “inactive” each time. In addition, the Potency entry in experiment [8] was “inactive”.

For `O=C(O[C@@H]1Cc2c(O)cc(O)cc2O[C@@H]1c1cc(O)c(O)c(O)c1)c1cc(O)c(O)c(O)c1`, the Potency entry in experiment [1], in experiment [2], in experiment [5], in experiment [10] and in experiment [6] was “inactive” in each case.

On to `Cc1c(O)cccc1C(=O)N[C@@H](CSc1ccccc1)[C@H](O)CN1C[C@H]2CCCC[C@H]2C[C@H]1C(=O)NC(C)(C)C`, for which the Potency is 12 µM (active) in [1]; 59.5 µM (active) and 26.6 µM (active) in [8]. Moreover, the Potency entry in experiment [2], in experiment [4], in experiment [5], in experiment [10] and in experiment [6] was “inactive” throughout.

`C=CC(=O)OCCCCCCOC(=O)C=C`: the Potency result in experiment [1], in experiment [2], in experiment [5], in [10], in experiment [6] and in experiment [8] was “inactive” each time. Moreover, the Potency in experiment [9] was 43.6 µM (active).

With `O=C(Cl)c1cccc(C(=O)Cl)c1`, the Potency result in experiment [1], in experiment [2], in experiment [3], in [4], in experiment [5] and in [10] was “inactive” throughout. Further, the Potency result in experiment [6] and in experiment [8] was “inactive” in each case.

As to `NC(N)=Nc1nc(CSCC/C(N)=N/S(N)(=O)=O)cs1`, the Potency result in experiment [1], in [2], in experiment [3], in experiment [4], in [5] and in experiment [6] was “inactive” in each case. In addition, the Potency result in [7] and in experiment [8] was “inactive” in each case.

Consider `CC(C)(C)c1ccc(O)c(C(C)(C)C)c1`, for which the Potency was 48.8 µM (active) and 43.6 µM (active) in experiment [1]; 43.5 µM (active) in experiment [2]; 38.7 µM (active) in experiment [9]; 34.5 µM (active) in [4]; 24.4 µM (active) and 34.7 µM (active) in [5]; 48.8 µM (active) and 49 µM (active) in [6]. For the same compound, the Potency entry in experiment [10], in experiment [7] and in experiment [8] was “inactive” throughout.

Regarding `CCC(C)(C)C(=O)O[C@H]1C[C@@H](C)C=C2C=C[C@H](C)[C@H](CC[C@@H]3C[C@@H](O)CC(=O)O3)[C@H]21`, the Potency in experiment [1] was 38.9 µM (active) and 9.52 µM (active). The Potency entry in experiment [2], in experiment [5], in [6], in experiment [7] and in [8] was “inactive” each time.

With `O`, the Potency entry in [1], in experiment [2], in [3], in experiment [4], in [5] and in [6] was “inactive” throughout. In addition, the Potency result in [8] was “inactive”.

Regarding `CCCCC(CC)COC(=O)CC(C(=O)OCC(CC)CCCC)S(=O)(=O)O` (stereo unspecified), the Potency in [1] is 42 µM (active) and 43.6 µM (active); in [2], 13.8 µM (active); in experiment [5] it was 19.5 µM (active). The Potency entry in [3], in experiment [6] and in experiment [8] was “inactive” in each case.

For `O=C1NCC2(CCN(CCc3ccccc3)CC2)O1`, the Potency result in [1], in [3], in experiment [4], in [5], in [10] and in [6] was “inactive” throughout. For the same compound, in [8], the Potency result was “inactive”.

Regarding `COC(=O)c1cccc(C(=O)OC)c1`, the Potency entry in experiment [1] is “inactive and 24.5 µM (active)”; in [6], “inactive and 43.6 µM (active)”. Also, the Potency result in experiment [3], in experiment [4], in experiment [10] and in [8] was “inactive” in each case.

With `[Cl][In]([Cl])[Cl]`, the Potency entry in experiment [1], in [3], in experiment [4], in [5], in experiment [6] and in experiment [7] was “inactive” in each case. Further, the Potency entry in experiment [8] is “inactive”.

For the compound `c1ccc2c(c1)CCCC2C1=NCCN1` (stereo unspecified), the Potency result in [1], in [3], in experiment [9], in experiment [4], in experiment [5] and in [10] was “inactive” each time. For the same compound, the Potency entry in [6], in experiment [7] and in experiment [8] was “inactive” in each case.

`Cc1cc(C2(c3cc(C)c(O)cc3C)OS(=O)(=O)c3ccccc32)c(C)cc1O`: the Potency result in [1], in experiment [9], in experiment [4], in experiment [5] and in experiment [6] was “inactive” throughout. Also, the Potency in experiment [10] was 19.5 µM (active) and 15.5 µM (active); in experiment [8] it was 24.3 µM (active) and 15.4 µM (active).

In the case of `Cc1cc(OCCOCC[N+](C)(C)Cc2ccccc2)ccc1C(C)(C)CC(C)(C)C`, the Potency in experiment [1] is 15.4 µM (active) and 9.52 µM (active); in [3] it was 17.3 µM (active) and 21.3 µM (active); in [4], 48.7 µM (active) and 23.9 µM (active); in experiment [5], 38.7 µM (active) and 23.9 µM (active); in experiment [6], 21.7 µM (active) and 21.3 µM (active); in [8], 43 µM (active) and 26.6 µM (active). Besides, the Potency result in experiment [10] and in experiment [7] was “inactive” each time.

Regarding `CCCCN(CCO)CCCC`, the Potency result in experiment [1], in [3], in experiment [9], in [4], in experiment [5] and in experiment [6] was “inactive” in each case. Moreover, the Potency result in experiment [7] and in experiment [8] was “inactive” throughout.

Turning to `Cc1cccc([N+](=O)[O-])c1C(=O)O`, the Potency entry in [1], in experiment [3], in experiment [9], in experiment [4], in experiment [5] and in experiment [6] was “inactive” in each case. In addition, the Potency entry in [7] and in [8] was “inactive” each time.
